Assay outcomes as filed in PubChem BioAssay.
A selection: hits, their analogues and other compounds. The true share with any hit is near 2%.
aSyn yeast inh – rescues yeast growth from alpha-synuclein toxicity; Yeast expressing alpha-synuclein, growth rescue, BacTiter-Glo, 24 h; Potency, µM (top dose mostly 46.1 µM), for the others: at the highest dose growth rescue (activation), actives largely listed as activators; actives 0.14% (n = 370,000); further: % of control where 0% means no effect; nearly all actives have a fitted effect of over 65% in size
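Readout is rescue of growth in alpha-synuclein-expressing yeast, so inhibitors of toxicity appear as activators. Growth after 24 hr at 30 deg C in galactose medium is quantified by luminescence.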
Abeta rescue – compounds reversing amyloid beta toxicity in yeast | yeast expressing A-beta42, growth rescue, OD600, 48 h; response scale: 0% DMSO, 100% iron-clioquinol control | Potency, µM (top dose mostly 46.1 µM), most hits filed as activators | actives 0.063% (n = 410,000); further: nearly all actives have a fitted effect of over 55% in size
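Growth rescue measured by 600 nm absorbance after 48 h yeast culture at 30 C with compound. Values normalized between DMSO and an equimolar ferric chloride plus clioquinol control.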
TDP43 rescue – rescues yeast growth from TDP-43 toxicity | actives 1.8% (n = 410,000) | TDP-43 expressing yeast growth rescue, BacTiter-Glo, 24 h | Potency, µM (titrated, usually from 46.1 µM), without a hit: at the top dose growth rescue (activation), most hits filed as activators; further: % of control where 0% means no effect; nearly all actives have a fitted effect of over 50% in size
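Yeast expressing TDP-43 (pregrown in raffinose, seeded at OD600=0.02 in galactose medium) exposed to compounds 24 hr at 30 deg C. Growth read by BacTiter-Glo luminescence; rescue of toxicity appears as increased signal.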
ASM inhibitor – human S-ASM enzyme inhibition; Potency, µM (series often up to 57.5 µM), for inactives: at the top dose activity change, negative = inhibition, hits mostly inhibitors; placental ASM, HMU-PC fluorogenic substrate, 60 min; actives 0.006% (n = 340,000); P17405
Target sequence (P17405 47-631 limits assumed): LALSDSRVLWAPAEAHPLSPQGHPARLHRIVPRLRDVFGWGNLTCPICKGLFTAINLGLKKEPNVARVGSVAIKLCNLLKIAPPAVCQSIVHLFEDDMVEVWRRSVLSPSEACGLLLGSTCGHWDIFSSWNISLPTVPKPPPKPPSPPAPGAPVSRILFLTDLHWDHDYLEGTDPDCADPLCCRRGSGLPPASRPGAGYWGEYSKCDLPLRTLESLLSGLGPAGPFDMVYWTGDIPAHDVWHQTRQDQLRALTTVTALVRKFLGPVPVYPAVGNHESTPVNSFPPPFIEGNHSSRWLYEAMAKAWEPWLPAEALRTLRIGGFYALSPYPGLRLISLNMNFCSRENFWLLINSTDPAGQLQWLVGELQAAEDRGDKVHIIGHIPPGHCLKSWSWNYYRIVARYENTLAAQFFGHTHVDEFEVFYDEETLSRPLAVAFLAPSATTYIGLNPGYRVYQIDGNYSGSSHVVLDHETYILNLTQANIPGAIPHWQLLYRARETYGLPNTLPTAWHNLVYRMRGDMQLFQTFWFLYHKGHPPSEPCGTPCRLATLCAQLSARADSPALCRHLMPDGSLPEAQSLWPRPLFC
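HMU-PC0 cleavage (9 uM final) by human placental ASM, 60 min at 37 °C following 10 min compound exposure at RT; stopped at pH 10, fluorescence Ex 386/Em 447 nm.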
Rango complex inh – inhibitors of Rango-importin beta complex formation; Q14974; Rango CFP/YFP FRET sensor + importin beta, 45 min; Potency, µM (doses to about 92.2 µM), for inactives: top-dose inhibition of complex formation; actives 0.031% (n = 340,000); calls by dose curve;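 further: 0% = DMSO wells and 100% = buffer wells lacking importin beta; nearly all actives have a fitted effect of over 15% in size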
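FRET biosensor (snurportin 1 IBB flanked by EYFP and cerulean), 50 nM, with compound 5 min, then 0.125 microM importin beta in PBS, 1 mM DTT, 0.02% Tween-20, 0.1% BSA. CFP/YFP ratio read after 45 min at room temperature; pre-read flags interference.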
Rango release inh – inhibition of RanGTP-driven Rango-importin beta dissociation; actives 0.071% (n = 340,000); Biochemical FRET Rango-importin beta, RanGTP-induced dissociation; O95149+P62826; Potency, µM (titrated, usually from 46.1 µM), inactives show at the top dose activity change, negative = inhibition; calls by dose curve; further: % of control where 0% means no effect; nearly all actives have a fitted effect of over 45% in size
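FRET read at 45 min, room temperature: inhibitors block the CFP/YFP signal rise when RanGTP (0.6 uM Ran, 2 mM GTP, 0.2 uM RCC1) frees Rango (0.1 uM) from importin beta (0.25 uM). Pre-read after 5 min compound exposure flags interference.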
Starred values were filed as active, the others as inactive; i = inactive; ? = inconclusive; / = no result given; [ ] = another dose, or the depositor's remark. Unless noted, the call rests on the fitted dose curve; in most records, active means well fitted curve in the direction sought with a large enough effect; inconclusive means small, poorly fitted or top-dose-only effect, or another doubt; inactive means no such curve, though single readings can be large; an effect the other way counts as inactive or inconclusive. Potency means the concentration at half of the fitted maximal effect.

SMILES	aSyn yeast inh	Abeta rescue	TDP43 rescue	ASM inhibitor	Rango complex inh	Rango release inh
CCOc1ccc(C(c2c(O)cc(C)n(CCOC)c2=O)N2CCN(c3ccccc3)CC2)cc1 (stereo not given)	/	i	25%	/	/	/
O=C(NCCc1c[nH]c2ccccc12)c1ccc(Br)o1	-8%	i	4%	-2%	6%	23%
COc1ccc(CCNC(=O)CCN2C(=O)COc3ccccc32)cc1OC	0%	i	8%	3%	-1%	1%
COc1ccccc1NC(=O)CSc1nnc(-c2ccccc2C)o1	/	i	20µM*	/	/	/
CCOc1ccc(-c2nnc(SCC(=O)NCCC(C)C)nc2-c2ccc(OCC)c(OC)c2)cc1OC	/	i	?	/	/	/
CCc1c(C)sc(NC(=S)Nc2nc(C)cc(C)n2)c1C(=O)OC	-8%	i	0%[0.397 µM]	-7%	-3%	0%
C=CCNC(=S)N/N=C/c1ccc(C(C)(C)C)cc1	1%	7.9µM*	-5%[0.397 µM]	-9%	-2%	-4%
CC1(Cc2ccccc2OC(F)(F)F)C(=O)Nc2ccc(-c3ccsc3)cc21 (stereo not given)	-61%	i	20µM*	/	/	/
O=C(Nc1ccc(Br)cc1Cl)c1ccc(OCC2CCCO2)cc1 (stereo not given)	0%	i	18µM*	0%	0%	0%
COc1ccc(C2CC(=O)C3=C(C2)NC(C)=C(C(=O)Nc2ccccc2C)C3c2coc3ccc(C)cc3c2=O)cc1OC (stereo not given)	-1%	i	?	-2%	-1%	1%
COc1ccc(S(=O)(=O)c2c(Nc3c(C)cccc3C)sc(C(=O)c3ccc4c(c3)OCO4)c2N)cc1	/	i	14%	/	/	/
COc1cc(OC)c(C2SCCCS2)cc1OC	0%	i	35µM*	1%	1%	-7%
Cc1ccc(C)c(NC(=O)c2cnc3sc(N4CCOCC4)nn3c2=O)c1	/	i	-17%	/	/	/
CC(=O)C1=C(OC(=O)C(C)C)c2ccccc2S(=O)(=O)N1Cc1ccccc1	/	i	?	/	/	/
C[C@H]1[C@H](c2ccccc2)C[C@@H](C(=O)O)C1(C)C	-5%	i	14µM*	-4%	4%	2%
Cn1cc(/C=C/c2ccnc3ccccc23)c2ccccc21	-15%	/	/	/	/	/
CCc1ccc(NC(=O)CSc2nc(-c3ccccc3Cl)nc3c2Cc2c(CO)cnc(C)c2O3)cc1	/	i	5%	/	/	/
CCOc1cc(/C=N/Nc2cc(C)nc(-n3nc(C)cc3C)n2)ccc1O	-2%	i	8%	16%	?	16%
CC(=O)OC[C@@H]1CN(Cc2ccccc2)C[C@H](n2cnc3c(NC(C)C)ncnc32)O1	-3%	i	20%	/	/	/
C(=N\n1cnnc1)/c1ccc(OCc2cccc3ccccc23)cc1	16%	i	13µM*	-23%	3%	-7%
Cc1ccc(NC(=O)COc2cccc3c2OC(C)(C)C3)c(O)c1	1%	i	11µM*	1%	-3%	-8%
CCn1c(-c2ccccc2)c(C(=O)CCl)c2ccccc21	11µM*	i	0%	-4%	2%	13%
Fc1ccccc1NC(=S)NCc1ccc(Cl)cc1	1%	?	11µM*	0%	2%	22%
Cc1ccc2c(CC(=O)Nc3nc(C)cs3)coc2c1	-12%	?	11µM*	-3%	-1%	9%
COc1cccc(C2=NO[C@@H]3C(=O)N(Cc4ccccc4)C(=O)[C@H]23)c1OC	-1%	i	13µM*	-2%	-2%	2%
SMILES	aSyn yeast inh	Abeta rescue	TDP43 rescue	ASM inhibitor	Rango complex inh	Rango release inh
Cc1ccc(NC(=O)c2ccccc2F)cc1S(=O)(=O)N1CCCCCC1	5%	i	20µM*	-4%	2%	4%
CC(NS(=O)(=O)OCC(Cl)(Cl)Cl)c1ccc(Br)cc1 (stereo not given)	-1%	i	35µM*	-8%	-1%	-4%
Clc1cccc(NCc2nnc(SCc3ccccc3)o2)c1	5%	i	0%	-8%	-1%	16%
CN(c1ncnc2onc(-c3cccc(Cl)c3)c12)C1CCCCC1	/	i	22µM*	/	/	/
CC(C)CN(CCCNC(=O)c1cc(=O)[nH]c2ccc(S(=O)(=O)N3CCCCCC3)cc12)CC(C)C	/	i	5%	/	/	/
COc1cc(F)cc(-c2ccc3c(c2)c(-c2cccs2)c(-c2cc(OC)cc(OC)c2)n3C)c1	-1%	i	7%	48%	0%	-11%
CNC(=O)c1ccc2c(c1)N(Cc1cc(C)ccc1C)C(=O)c1ccccc1S2	/	i	16µM*	/	/	/
COc1ccc([C@@H]2CC=C(C(=O)O)[C@H](c3ccc(F)cc3)N2S(=O)(=O)c2ccc(Cl)cc2)cc1	-23%	i	14µM*	-2%	0%	-8%
c1ccc(N2CCN(c3nc4ccccc4n4cnnc34)CC2)cc1	5%	i	35µM*	-21%	-3%	1%
Cc1cc(-n2c(C)cc(C(=O)CN3C(=O)C(=O)N(C)C3=O)c2C)no1	-7%	i	19%	-2%	1%	4%
COc1ccc(C)c2sc(N(Cc3cccnc3)C(=O)CCc3ccccc3)nc12	/	i	23%	/	/	/
Cc1ccc2c(C(=O)CNC3=NCCS3)c(C)[nH]c2c1	-4%	/	/	/	/	/
Cc1c(C=O)c2ccccn2c1C(=O)c1ccc(Cl)c([N+](=O)[O-])c1	-1%	i	5%	-8%	0%	-8%
CN(C)c1cccc(NC(=O)c2cccc3c(-c4ccc(F)c(F)c4)coc23)c1	4%	i	14µM*	/	/	/
Nc1ccc2nc(-c3cccc(-c4nc5ccc(N)cc5[nH]4)c3)[nH]c2c1	2%	?	14µM*	11%	7%	4%
Cc1cc(C(=O)NC2CCC(C)CC2)c(C)o1 (stereo not given)	?	i	13µM*	-1%	0%	1%
COc1ccc(-c2nc3cccc(C)n3c2Nc2ccc(C)cc2)cc1	-16%	/	/	/	/	/
CC(=O)N1N=C(c2ccccc2)CC1c1cccc([N+](=O)[O-])c1 (stereo not given)	4%	i	13µM*	1%	3%	25%
